According to PubChem BioAssay (NCATS):
Calls of active or inactive are those of the source. Calls come from the whole dose curve; as a rule, active = well fitted curve in the direction sought with a large enough effect; inconclusive = small, poorly fitted or top-dose-only effect, or effect the other way, or another doubt; inactive = no such curve, though single readings can be large or run the other way.

Assay: qHTS for inhibitors of adenylyl cyclases using a fission yeast platform: a pilot screen against the NCATS LOPAC library (AID 1347410)
Details: S. pombe CHP2027, fbp1-GFP fluorescence, 18 h, yeast expressing mammalian AC9 and human GNAS; series mostly up to 57.5 µM
Excerpt: PI: Charles S. Hoffman Ph.D
Boston College, 140 Commonwealth Ave., Chestnut Hill, MA
Assay Development and Screening Technology Laboratory (ADST)
National Center for Advancing Translational Sciences (NCATS), Rockville, MD
National Institute of Health (NIH), Bethesda, Maryland
The fission yeast Schizosaccharomyces pombe uses a cAMP signaling pathway to link glucose-sensing to Protein Kinase A activity in order to regulate cell growth, sexual development, gluconeogenesis, and exit from stationary phase. Here, we describe the successful functional expression of all ten mammalian adenylyl cyclase (AC) genes, along with the human GNAS G-alpha gene in this organism. By measuring expression of a PKA-repressed fbp1-GFP reporter together with direct measurements of intracellular cAMP levels, one can detect both basal AC activity from all ten AC genes as well as GNAS-stimulated activity from eight of the nine transmembrane ACs (tmACs; AC2-AC9).
Further confirmation and validation of active compounds lead to the identification of diphenyleneiodonium chloride (DPI) as an inhibitor of basal AC activity. This fluorescence based fbp1-GFP-GNAS screening technology could facilitate the development of therapeutic compounds that target GNAS or the ACs, an area in which there is significant unmet need.
The gain-of-signal output is not substantially affected by cytotoxic compounds within the library.
Getz RA, et al., A fission yeast platform for heterologous expression of mammalian adenylyl cyclases and high throughput screening, Cellular Signaling, 2019, 60: 114-121. doi.org/10.1016/j.cellsig.2019.04.010.
PROTOCOL TABLE (as described by Inglese J, Shamu CE and Guy RK. 2007)
SEQUENCE No. (e.g., 1, 2, 3, etc.); […] (e.g., Cells, Incubation, Reagent, etc.); VALUE; DESCRIPTION.
1; Dispense growth medium; 2 uL; black, clear bottom, low base, 1536-well Aurora assay plate.
2; Compounds and control; 23 nL; Kalypsis pin tool (Wako USA) equipped with a 1536-well pin head to transfer to the assay plates.
3; Dispense yeast cells; 2 uL; CHP2027 cells.
4; Incubation; 18 hours (dark at 30C); Non-humidified microbial incubator.
5; Detector; 425V; Fluorescence; laser scanning cytometry.
NOTES (numbers refer to Sequence numbers above)
1. S. pombe growth medium EMM containing histidine, lysine, and uracil was initially dispensed into the assay plate to avoid yeast contamination using a Multidrop Combi dispenser (Thermo Fisher Scientific).
2. 10 mM stock solution of DPI (Sigma-Aldrich D2926) dissolved in DMSO was used as a 16-point dose response positive control, while 1.11 mM DPI stock solution was used as a single point max response positive control. Solvent DMSO was used as the negative control. Control DPI was transferred as a single-dose (column 3; rows 1-32; 1.11 mM stock), and multi-dose (column 4; rows 1-32; 10mM stock; 1:1.5 dilution; 16pnt titration) positive controls. Vehicle control DMSO was pinned into column 1-2, rows 1-32. Lopac compounds were pinned into columns 5-48 resulting to a final concentration range 57 µM to 78.4 nMControl DPI stock (10 mM) was prepared by dissolving 10 mg in 3.18 mL DMSO; while 1.11 mM DPI stock was prepared by mixing 100 uL of 10 mM DPI with 800 uL DMSO. To create the control plates, we initially start with a 384-well compound working plate. With a repeater pipette, (a.) 16 uL/well of 1.11 mM DPI was added to column 3; (b.) 16 uL/well of DMSO was added into rows 2-16 of column 4; (c.) 50 uL/well of DPI added to rows 1 and 2 of column 4; (d.) 32 uL serial dilution (two-thirds-fold) from rows 2 to 16 of column 4 with manual pipette. From the 384-well compound working plate, 7 uL of respective control compound was transferred to respective columns of the 1536-well compound plate using a multichannel pipette.
3. S. pombe CHP2027 (AC9-GNAS-PDE4D2) expressing fbp1-GFP cells were grown at 30C in EMM medium containing histidine, lysine, and uracil. […]
With `O=C(CCc1ccc(O)cc1)c1c(O)cc(O)cc1O` the outcome was “inactive”.
In the case of `O=c1ccc2ccc(O)c(O)c2o1`, the outcome was “inactive”.
With `COc1ccccc1N1CCN(CCN(C(=O)C2CCCCC2)c2ccccn2)CC1` the outcome was “inactive”.
For `CC1(C)C(=O)N(CCN2CCC(C(=O)c3ccc(F)cc3)CC2)c2ccccc21`, the outcome was “inactive”.
With `NCCCCNCCCN` the outcome was “inactive”.
With `Cc1cc(Cl)ccc1OCCCC(=O)NO` the outcome was “inactive”.
With `Cc1cccc(-c2[nH]ncc2-c2ccc3ncccc3n2)n1` the outcome was “inactive”.
For `Clc1ccc2c(N3CCN(CCCN4CCN(c5ccnc6cc(Cl)ccc56)CC4)CC3)ccnc2c1`, the outcome was “inactive”.
With `CC(C)c1ccc2c(c1)c(SC(C)(C)C)c(CC(C)(C)C(=O)O)n2Cc1ccc(Cl)cc1` the outcome was “inactive”.
With `Oc1ccc2ccccc2c1SSc1c(O)ccc2ccccc12` the outcome was “inactive”.
With `CN(C)C(=O)[C@H](O)[C@H](Cc1ccccc1)NC(=O)c1cc2cc(Cl)ccc2[nH]1` the outcome was “inactive”.
With `Cc1c(OCC(F)(F)F)ccnc1CS(=O)c1nc2ccccc2[nH]1` (stereo not given) the outcome was “inactive”.
For `O=C(O)c1cccnc1Nc1cccc(C(F)(F)F)c1`, the outcome was “inactive”.
With `O=c1c(O)c(-c2ccc(O)cc2O)oc2cc(O)cc(O)c12` the outcome was “inactive”.
In the case of `Nc1nc(N)c(N=O)c(OCC2CCCCC2)n1`, the outcome was “inactive”.
In the case of `NC(=NCc1ccccc1)NC(=O)c1nc(Cl)c(N)nc1N`, the outcome was “inactive”.
With `CCN(CC)CCOc1ccc(Nc2ncc3cc(-c4c(Cl)cccc4Cl)c(=O)n(C)c3n2)cc1` the outcome was “inactive”.
For `CCOC(=O)C(C)Oc1cccc2c(=O)n(CC(=O)Nc3ccc4c(c3)OCCO4)ccc12` (stereo not given), the outcome was “inactive”.
With `C[C@H](Cc1ccc(O)c(O)c1)[C@@H](C)Cc1ccc(O)c(O)c1` the outcome was “inactive”.
For `O=C1NC(=O)C(c2ccccc2[N+](=O)[O-])=C1Nc1ccc(O)c(Cl)c1`, the outcome was “inactive”.
With `C[C@@H](c1ncncc1F)[C@](O)(Cn1cncn1)c1ccc(F)cc1F` the outcome was “inactive”.
For `Oc1ccc(-c2nc(-c3ccc(F)cc3)c(-c3ccncc3)[nH]2)cc1`, the outcome was “inactive”.
In the case of `O=c1cc(N2CCOCC2)oc2c(-c3ccccc3)cccc12`, the outcome was “inactive”.
With `COc1ccc2cc([C@H](C)C(=O)O)ccc2c1` the outcome was “inactive”.
For `COc1cc2c(cc1OC)C1CC(=O)C(CC(C)C)CN1CC2` (stereo not given), the outcome was “inactive”.
With `CC(=O)N1CCN(c2ccc(OC[C@H]3CO[C@](Cn4ccnc4)(c4ccc(Cl)cc4Cl)O3)cc2)CC1` the outcome was “inactive”.
In the case of `c1cnc2cc3c(cc2n1)C1CNCC3C1`, the outcome was “inactive”.
In the case of `CC1(C)NC(=O)N(c2ccc([N+](=O)[O-])c(C(F)(F)F)c2)C1=O`, the outcome was “inactive”.
With `O=C1c2c(O)cc(O)cc2OC(c2ccc(O)c(O)c2)C1O` (stereo not given) the outcome was “inactive”.
In the case of `O=c1c(O)c(-c2cc(O)c(O)c(O)c2)oc2cc(O)cc(O)c12`, the outcome was “inactive”.
In the case of `Cc1cccc(C#Cc2ccccc2)n1`, the outcome was “inactive”.
In the case of `O=C1c2ccccc2-c2n[nH]c3cccc1c23`, the outcome was “inactive”.
With `Cc1cc(O)c2c(c1)C(=O)c1cc(O)cc(O)c1C2=O` the outcome was “inactive”.
In the case of `CN(C)CCCC1(c2ccc(F)cc2)OCc2cc(C#N)ccc21` (stereo not given), the outcome was “inactive”.
For `CCOC(=O)C1=C(O)C(=O)N(Cc2ccccc2)C1`, the outcome was “inactive”.
In the case of `Nc1nc(OCc2ccccc2)c2[nH]cnc2n1`, the outcome was “inactive”.
In the case of `O=C(c1ccccc1)c1ccc2n1CCC2C(=O)O` (stereo not given), the outcome was “inactive”.
For `CNC[C@H](O)c1ccc(O)c(O)c1`, the outcome was “inactive”.
In the case of `O=Nc1c(-c2c(O)[nH]c3cc(Br)ccc23)[nH]c2ccccc12`, the outcome was “inactive”.
With `C[C@@H](N)C1CCC(C(=O)Nc2ccncc2)CC1` (stereo not given in full) the outcome was “inactive”.
